According to the supplement of paper PMC13380429:

Legend:
[1] = tested on: Vero E6 infected with SARS-CoV-2; test: morphology score (similarity to uninfected cells); higher = more like uninfected cells; settings: 24 h
[2] = tested on: Vero E6 infected with SARS-CoV-2; test: SARS-CoV-2 infection rate relative to infected DMSO; higher = more infection, active = 60 or less; settings: 24 h

Compound: Cn1cccc1/C=C1\C(=O)NC(=O)c2ccccc21 (0.833333 µM)
- morphology score [1]: 0.0943
- SARS-CoV-2 infection rate [2]: 100% (inactive)

Compound: COc1cc2c(cc1OC)-c1c/c(=N\c3c(C)cc(C)cc3C)n(C)c(=O)n1CC2 [trequinsin] (10 µM)
- morphology score [1]: 0.541
- SARS-CoV-2 infection rate [2]: 87.5% (inactive)

Compound: C=C1C(=O)O[C@@H]2C[C@@]3(C)CCC[C@H](C)C3=C[C@H]12 [alantolactone] (10 µM)
- morphology score [1]: 0.304
- SARS-CoV-2 infection rate [2]: 32% (active)

Compound: CC(C)(C)C(=O)OCOC(=O)[C@@H]1N2C(=O)[C@@H](/N=C/N3CCCCCC3)[C@H]2SC1(C)C [pivmecillinam] (10 µM)
- morphology score [1]: -0.0287
- SARS-CoV-2 infection rate [2]: 99% (inactive)

Compound: CC[C@@](C)(Nc1ccnc(-c2c[nH]c3ncccc23)n1)C(=O)NCC(F)(F)F [decernotinib] (10 µM)
- morphology score [1]: 0.178
- SARS-CoV-2 infection rate [2]: 108% (inactive)

Compound: CCN(CC)C(=S)S [ditiocarb-sodium-trihydrate] (10 µM)
- morphology score [1]: 0.761
- SARS-CoV-2 infection rate [2]: 11% (active)

Compound: COc1cccc(C2(O)CCCCC2CN(C)C)c1 (centres undefined) (10 µM)
- morphology score [1]: 0.17
- SARS-CoV-2 infection rate [2]: 104% (inactive)

Compound: Cc1oc(-c2ccccc2)nc1CCOc1ccc(CC2SC(=O)NC2=O)c2sccc12 (centres undefined) [edaglitazone] (10 µM)
- morphology score [1]: 0.29
- SARS-CoV-2 infection rate [2]: 90.5% (inactive)

Compound: O=c1[nH]c2ccccc2n1CCCN1CCN(C(c2ccccc2)c2ccccc2)CC1 [oxatomide] (10 µM)
- morphology score [1]: -0.0451
- SARS-CoV-2 infection rate [2]: 106% (inactive)

Compound: O=C(N[C@H]1CCN(C(=O)c2cc(C(F)(F)F)cc(C(F)(F)F)c2)[C@H](Cc2ccc(Cl)cc2)C1)c1ccnc2ccccc12 (10 µM)
- morphology score [1]: 0.195
- SARS-CoV-2 infection rate [2]: 81.5% (inactive)

Compound: CC(=N)NCc1cccc(CN)c1 (10 µM)
- morphology score [1]: -0.0209
- SARS-CoV-2 infection rate [2]: 107% (inactive)

Compound: COc1ccc(CN2CCN(C(c3ccc(F)cc3)c3ccc(F)cc3)CC2)c(OC)c1OC [lomerizine] (10 µM)
- morphology score [1]: 0.0043
- SARS-CoV-2 infection rate [2]: 108% (inactive)

Compound: O=C1[C@@H]2[C@H]3CC[C@H](C3)[C@@H]2C(=O)N1CCCCN1CCN(c2ncccn2)CC1 [tandospirone] (10 µM)
- morphology score [1]: -0.0978
- SARS-CoV-2 infection rate [2]: 99% (inactive)

Compound: C=Cc1c(C)c2cc3nc(c(CC(=O)O)c4[n-]c(cc5nc(cc1[n-]2)C(C)=C5CC)c(C)c4C(=O)O)[C@@H](CCC(=O)O)[C@@H]3C.[Cu+2] [chlorophyllin-copper] (10 µM)
- morphology score [1]: -0.0712
- SARS-CoV-2 infection rate [2]: 108% (inactive)

Compound: CN1C[C@H](C(=O)N[C@]2(C)O[C@@]3(O)[C@@H]4CCCN4C(=O)[C@H](Cc4ccccc4)N3C2=O)C[C@@H]2c3cccc4[nH]cc(c34)C[C@H]21 [dihydroergotamine] (10 µM)
- morphology score [1]: -0.0107
- SARS-CoV-2 infection rate [2]: 104% (inactive)

Compound: CCC/C=C1\OC(=O)C2=C1CCC=C2 [ligustilide] (10 µM)
- morphology score [1]: 0.0279
- SARS-CoV-2 infection rate [2]: 108% (inactive)

Compound: COc1cc(O)c2c(c1)C(=O)c1cc(C)cc(O)c1C2=O [rheochrysidin] (10 µM)
- morphology score [1]: 0.119
- SARS-CoV-2 infection rate [2]: 109% (inactive)

Compound: CC(=O)O[C@]1(C(C)=O)CC[C@H]2[C@@H]3CCC4=CC(=O)CCC4=C3[C@@H](c3ccc(N(C)C)cc3)C[C@@]21C [Ulipristal acetate] (10 µM)
- morphology score [1]: 0.286
- SARS-CoV-2 infection rate [2]: 104% (inactive)

Compound: CC(C)c1ccccc1S(=O)(=O)c1cc(N)c2ncccc2c1[N+](=O)[O-] (10 µM)
- morphology score [1]: 0.225
- SARS-CoV-2 infection rate [2]: 95.5% (inactive)

Compound: C[C@@H](Oc1ccc(Cl)cc1)c1ccnc2ncnn12 (10 µM)
- morphology score [1]: -0.0401
- SARS-CoV-2 infection rate [2]: 112% (inactive)

Compound: O=c1[nH]c(=O)n([C@H]2C[C@H](O)[C@@H](CO)O2)cc1/C=C/Br [brivudine] (10 µM)
- morphology score [1]: 0.0102
- SARS-CoV-2 infection rate [2]: 108% (inactive)

Compound: C=C(C)[C@@H]1CC=C(CO)CC1 [perillyl-alcohol] (10 µM)
- morphology score [1]: 0.0351
- SARS-CoV-2 infection rate [2]: 100% (inactive)

Compound: CN1CCN(c2ccc(Nc3ncc4cc(C#N)c(=O)n(C5CCCC5)c4n3)cc2)CC1 (0.833333 µM)
- morphology score [1]: 0.153
- SARS-CoV-2 infection rate [2]: 104% (inactive)

Compound: CCOC(=O)c1ccc(N)cc1 [benzocaine] (10 µM)
- morphology score [1]: -0.0142
- SARS-CoV-2 infection rate [2]: 112% (inactive)

Compound: Cc1cc(-c2nc3cc(F)ccc3s2)ccc1NC(=O)[C@@H](N)CCCCN [phortress] (10 µM)
- morphology score [1]: -0.32
- SARS-CoV-2 infection rate [2]: 120% (inactive)

Compound: CCCN(CCC)[C@H]1CCc2ccc(O)cc2C1 [7-hydroxy-DPAT] (10 µM)
- morphology score [1]: -0.355
- SARS-CoV-2 infection rate [2]: 122% (inactive)

Compound: Cc1ncc([N+](=O)[O-])n1CC(O)CCl (centres undefined) [ornidazole] (10 µM)
- morphology score [1]: 0.0809
- SARS-CoV-2 infection rate [2]: 107% (inactive)
